# Experimental data published in ChEMBL document CHEMBL3433997, “St. Jude Leishmania screening dataset” (2016).
# Legend:
# Assay type in all cases: functional
# [1] = biological target: Solute carrier family 2, facilitated glucose transporter member 1 (Homo sapiens) (UniProt P11166); assay: ST_JUDE_LEISH: Cytotoxicity at 2uM final concentration against transgenic Leishmania Mexicana promastigotes LmGLUT1 that are glucose transport deficient and complemented with the human glucose transporter GLUT1. Activity is measured by DNA content using SYBR green in vitro
# Chain of Solute carrier family 2, facilitated glucose transporter member 1 (Homo sapiens) (P11166 whole entry): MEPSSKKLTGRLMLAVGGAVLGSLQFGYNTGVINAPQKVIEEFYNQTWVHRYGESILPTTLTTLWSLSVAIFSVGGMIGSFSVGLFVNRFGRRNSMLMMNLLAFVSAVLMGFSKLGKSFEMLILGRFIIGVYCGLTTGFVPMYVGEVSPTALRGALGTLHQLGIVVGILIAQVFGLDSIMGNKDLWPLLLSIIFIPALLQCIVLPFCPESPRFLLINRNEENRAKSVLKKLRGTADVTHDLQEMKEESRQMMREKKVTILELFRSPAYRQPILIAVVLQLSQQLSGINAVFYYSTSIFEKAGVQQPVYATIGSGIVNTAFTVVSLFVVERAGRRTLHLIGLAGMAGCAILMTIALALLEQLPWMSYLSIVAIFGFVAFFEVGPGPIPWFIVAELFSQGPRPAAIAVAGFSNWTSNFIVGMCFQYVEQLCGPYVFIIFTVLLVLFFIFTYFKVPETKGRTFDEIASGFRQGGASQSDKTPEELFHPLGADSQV
# [2] = biological target: Hexose transporter 1 (Plasmodium falciparum) (UniProt O97467); assay: ST_JUDE_LEISH: Cytotoxicity at 2uM final concentration against transgenic Leishmania Mexicana promastigotes LmPfHT that are glucose transport deficient and complemented with the Plasmodium falciparum hexose transporter. Activity is measured by DNA content using SYBR green in vitro
# [3] = biological target: Glucose transporter (Leishmania mexicana) (UniProt O61059); assay: ST_JUDE_LEISH: Cytotoxicity at 2uM final concentration against transgenic Leishmania Mexicana promastigotes LmGT2 that are glucose transport deficient and complemented with the L. Mexicana glucose transporter 2. Activity is measured by DNA content using SYBR green in vitro
smiles,measurement,setting,value
CCc1cc2c3c(N)nc(N)nc3ccc2n1C(C)(C)C,inhibition,[1],96%
same,inhibition,[2],94.4%
same,inhibition,[3],78.4%
COc1ccc(-c2cccc(NC(=O)c3cccc(C#N)c3)c2)cc1CN(C)CCN(C)C,inhibition,[1],1.23%
same,inhibition,[2],1.39%
same,inhibition,[3],0.48%
COc1ccccc1CCNc1nc(C)cc(N[C@@H](Cc2ccccc2)C(=O)Nc2ccccc2)n1,inhibition,[1],12%
same,inhibition,[2],10.7%
same,inhibition,[3],8.65%
O=C(/C=C/c1ccc(F)c(Br)c1)NCCCCCN1CCC(c2c[nH]c3ccccc23)CC1,inhibition,[1],1.88%
same,inhibition,[2],0.52%
same,inhibition,[3],-1.08%
O=[N+]([O-])c1cc(/C=N/Nc2nc3nonc3nc2Nc2ccc(F)cc2)c(Cl)cc1Cl,inhibition,[1],-0.53%
same,inhibition,[2],-0.25%
same,inhibition,[3],-0.83%
COc1cc(Nc2ncnc3cc(OC)c(OC)cc23)cc([N+](=O)[O-])c1,inhibition,[1],-1.65%
same,inhibition,[2],0.11%
same,inhibition,[3],-0.41%
CC(C)(C)c1cc(Cn2ccnc2)cc(C(C)(C)C)c1O,inhibition,[1],6.9%
same,inhibition,[2],9.32%
same,inhibition,[3],4.9%
Cc1ccc(NC(=O)c2cc(Br)cc(N3CCC(N(C)C)CC3)c2)cc1F,inhibition,[1],7.55%
same,inhibition,[2],7.67%
same,inhibition,[3],6.75%
COC(=O)Cn1c(C2CCN(CC3CCC(NC(=O)/C=C/c4ccc(Cl)c(Cl)c4)CC3)CC2)nc2ccccc21 (stereo unspecified),inhibition,[1],1.86%
same,inhibition,[2],0.18%
same,inhibition,[3],2.43%
Cc1noc(C)c1-c1ccc2c(Nc3ccccc3C(C)(C)C)c(C(=O)NCc3ccc4c(c3)OCO4)cnc2c1,inhibition,[1],-1.21%
same,inhibition,[2],2.69%
same,inhibition,[3],-0.92%
O=C(/C=C/c1ccc(Cl)cc1)NCCCCCN1CCCC(C(=O)Nc2ccc(Cl)cc2)C1 (stereo unspecified),inhibition,[1],3.89%
same,inhibition,[2],5.61%
same,inhibition,[3],3.7%
CC(C)(C(=O)Nc1ccc(C2CCC(NCC3CC3)CC2)c(Cl)c1)c1ccc(C(F)(F)F)cc1 (stereo unspecified),inhibition,[1],0.29%
same,inhibition,[2],0.31%
same,inhibition,[3],-0.91%
COc1ccc2ncc(F)c(CCN3CC[C@@H](CNCc4ccc5c(c4C)OCCO5)C3)c2n1,inhibition,[1],27.8%
same,inhibition,[2],35.3%
same,inhibition,[3],52.1%
CS(=O)(=O)CCNCc1cccc(-c2ccc3c(Nc4cc(O)c(Cl)cc4F)ccnc3c2)c1,inhibition,[1],6.47%
same,inhibition,[2],4.71%
same,inhibition,[3],2.65%
CC(C)(CNC(=O)[C@H]1CCCCN1)c1nc(-c2ccc(Cl)c(O)c2)c(-c2ccncc2)[nH]1,inhibition,[1],5.66%
same,inhibition,[2],4.64%
same,inhibition,[3],6.24%
Cc1ccc(NC(=O)Nc2ccccc2F)cc1-c1ccc(C(=O)Nc2ccncc2)cc1,inhibition,[1],1.42%
same,inhibition,[2],1.06%
same,inhibition,[3],0.59%
CC(C)CCCC(C)(C)NC[C@@H](O)[C@H](Cc1ccccc1)NC(=O)c1cc(NC(C)C)cc(N2CCCCS2(=O)=O)c1F,inhibition,[1],7.51%
same,inhibition,[2],5.83%
same,inhibition,[3],7.87%
CCC(CCON1C(N)=NC(N)=NC1(C)C)c1ccc(Cl)c(Cl)c1 (stereo unspecified),inhibition,[1],3.2%
same,inhibition,[2],3.06%
same,inhibition,[3],3.3%
O=C(NCCc1ccc(Cl)c(Cl)c1)[C@@H]1CCCN1C(=O)c1ccc(O)c(-c2ccc(Cl)c(Cl)c2)c1,inhibition,[1],-1.56%
same,inhibition,[2],-0.69%
same,inhibition,[3],-1.51%
Cc1[nH]c(C)c(-c2ccc(CCc3ccc(C(F)(F)F)cc3)nc2)c(=O)c1Cl,inhibition,[1],2.59%
same,inhibition,[2],3.29%
same,inhibition,[3],0.56%
O=C(NC1CCCCN(Cc2ccccc2O)C1)c1cccc(Cl)c1 (stereo unspecified),inhibition,[1],1.27%
same,inhibition,[2],1.65%
same,inhibition,[3],-1.89%
CC(C)C1=NC(=O)c2cc([N+](=O)[O-])ccc2CN1,inhibition,[1],1.78%
same,inhibition,[2],1.79%
same,inhibition,[3],2.11%
O=c1cc(NCCCN(Cc2cc3c(Cl)cc(Cl)cc3[nH]2)Cc2cc3c(Cl)cc(Cl)cc3[nH]2)[nH]c2ccccc12,inhibition,[1],9.06%
same,inhibition,[2],9.4%
same,inhibition,[3],7.31%
COc1cc2c(cc1OCCN1CCC(N)CC1)N(C(=O)/C=C/c1ccccc1Cl)CC2,inhibition,[1],11.3%
same,inhibition,[2],10.8%
same,inhibition,[3],12.8%
CCCCN(CCCC)C(=O)CC(O)c1cc2c(Cl)cc(Cl)cc2c2cc(C(F)(F)F)ccc12 (stereo unspecified),inhibition,[1],1.87%
same,inhibition,[2],1.18%
same,inhibition,[3],2.43%
CC(C)(C)c1ccc(CNC(=O)c2ccc(-c3nc4ccc(Cl)cc4[nH]3)cc2)cc1,inhibition,[1],1.67%
same,inhibition,[2],1.77%
same,inhibition,[3],1.63%
Cn1ccnc1Sc1ncccc1[N+](=O)[O-],inhibition,[1],-2.32%
same,inhibition,[2],0.92%
same,inhibition,[3],1.8%
CC(C)(CNCc1ccccc1)c1nc(-c2ccc(Cl)c(O)c2)c(-c2ccncc2)[nH]1,inhibition,[1],4.28%
same,inhibition,[2],4.73%
same,inhibition,[3],3.53%
CC(=O)N(C)c1ccc(C(=O)Nc2cccc(-c3cccc(-c4nc5cc(C(F)(F)F)ccc5[nH]4)c3)c2)cc1,inhibition,[1],8.18%
same,inhibition,[2],7.82%
same,inhibition,[3],5.77%
CS(=O)(=O)NCCCNCc1ccc(-c2cccc(-c3nc4cc(C(F)(F)F)ccc4[nH]3)c2)cc1,inhibition,[1],5.19%
same,inhibition,[2],3.56%
same,inhibition,[3],5.43%
CCN(CC)CCNC(=O)c1ccc(NC(=O)c2cc(-c3ccncc3)nc3ccccc23)cc1,inhibition,[1],0.16%
same,inhibition,[2],-0.76%
same,inhibition,[3],-1.61%
N#Cc1ccc2c(c1)CN(CCC1CCC(NC(=O)c3cc4cc(OC(F)(F)F)ccc4[nH]3)CC1)CC2 (stereo unspecified),inhibition,[1],3.11%
same,inhibition,[2],2.72%
same,inhibition,[3],0.85%
